Results reported in PubChem BioAssay (EPA / NIEHS).
Several values for one entry are separate records, joined by “and”; a condition that tells them apart may be missing. Equal entries are not always repeated. Some structures have more than one record in an assay (separate samples or runs), and their calls can disagree. Activity calls are given as the source filed them. The calls were made as follows: active = hit-call score of the fitted dose curve at least 0.9, where 1 is the maximum; inactive = score below 0.9.

Read-out: TIMP metallopeptidase inhibitor 1 (TIMP1), TIMP1 (gene 7076)
Assay: BSK_hDFCGF_TIMP1: BioMAP Diversity Plus: hDFCGF Assay for TIMP metallopeptidase inhibitor 1 (TIMP1) Biomarker Activity (AID 2283062)
Conditions: primary human foreskin fibroblasts; actives raise or lower the signal
Procedure: BSK_hDFCGF is a cell-based, multiplexed-readout assay that uses foreskin fibroblast, a human skin primary cell, with measurements taken at 24 hours after chemical dosing in a 96-well plate.BSK_hDFCGF_TIMP1 is an assay component measured in the BSK_hDFCGF assay. It measures TIMP-1 antibody related to regulation of gene expression using ELISA technology.Data from the assay component BSK_hDFCGF_TIMP1 was analyzed into 1 assay endpoint. This assay endpoint, BSK_hDFCGF_TIMP1, was analyzed with bidirectional fitting relative to DMSO as the negative control and baseline of activity. Using a type of binding reporter, gain or loss-of-signal activity can be used to understand changes in the signaling as they relate to the gene TIMP1. Furthermore, this assay endpoint can be referred to as a primary readout, because this assay has produced multiple assay endpoints where this one serves a signaling function. To generalize the intended target to other relatable targets, this assay endpoint is annotated to the protease inhibitor intended target family, where the subfamily is metalloproteinase inhibitor.
The levels of cell surface (or secreted, indicated by the prefix "s") biomarker endpoints were measured by ELISA. Overt cytotoxicity to cells in confluent adherent cultures (all systems other than the BT system) was assessed by measuring total protein levels using sulforhodamine B (SRB) staining in parallel cultures at the time of biomarker measurements, indicated as SRB endpoints. For proliferation assays for adherent cell types, individual cell types are cultured at sub-confluence and relative cell numbers quantified by SRB staining at time points optimized for each system (48 h: 3C and CASM3C systems; 72 h: BT and HDF3CGF systems; 96 h: SAg system). SRB was performed by staining cells with 0.1% SRB after fixation with 10% TCA and reading wells at 560 nm.Viability and proliferation of PBMC (T cells) was quantified by Alamar Blue reduction for the SAg and BT systems. For PBMC viability (referred to as PBMC Cytotoxicity within the assay endpoint names), cells were plated (75,000/well in a 96-well plate) and then chemical samples added for 1 h before addition of activators, SEB and TSST-1 (20 ng/mL final concentration each). Cells were incubated for 90 h. Then, Alamar Blue (20 uL/well) (Invitrogen, Cat DAL1100) was added for 6 h, and the plates were read with a fluorescence microplate reader at 546/580 nm (excitation/emission). For PBMC proliferation, cells were plated and activated as above but incubated for only 16 h prior to addition of Alamar Blue. Plates were read after 6 h.

SMILES	outcome	AC50
CO[Si](C)(CCC(F)(F)C(F)(F)C(F)(F)C(F)(F)C(F)(F)C(F)(F)F)OC	inactive	
O=C1c2c(O)ccc(Nc3ccc(CCO)cc3)c2C(=O)c2c([N+](=O)[O-])ccc(O)c21		20 µM (active)
OCC(O)CC(F)(F)C(F)(F)C(F)(F)C(F)(F)F (stereo not given)	inactive	
C[Si](Cl)(Cl)CCC(F)(F)C(F)(F)C(F)(F)C(F)(F)C(F)(F)C(F)(F)F	inactive	0.739 µM (active)
C=CC(=O)OCCC(F)(F)C(F)(F)C(F)(F)C(F)(F)F	inactive	
CCN(CCO)S(=O)(=O)C(F)(F)C(F)(F)C(F)(F)C(F)(F)C(F)(F)C(F)(F)C(F)(F)C(F)(F)F	inactive	
Nc1cc([N+](=O)[O-])cc(Cl)c1O	inactive	
CCN(CC)c1ccc(C=O)c(O)c1	inactive	
O=C(c1ccccc1)c1ccc(O)cc1O	inactive	
C[C@]12CC[C@H]3C(=CCc4cc(O)ccc43)[C@@H]1CCC2=O	inactive	
O=C1C=CC(=O)N1c1ccc(Cc2ccc(N3C(=O)C=CC3=O)cc2)cc1		2.7 µM (active)
OCC(F)(F)C(F)(F)C(F)(F)C(F)(F)C(F)(F)C(F)(F)CO	inactive	
CC1=CC2C3C=CC(C3)C2C1C (stereo not given)	inactive	
O=S(=O)(O)CCC(F)(F)C(F)(F)C(F)(F)C(F)(F)F	inactive	
CCOC(=O)CC(=O)C(F)(F)C(F)(F)F	inactive	
OCC(O)CC(F)(F)C(F)(F)C(F)(F)C(F)(F)C(F)(F)C(F)(F)C(F)(F)C(F)(F)F (stereo not given)	inactive	
O=S(=O)(O)CCC(F)(F)C(F)(F)C(F)(F)C(F)(F)C(F)(F)C(F)(F)C(F)(F)C(F)(F)F	inactive	
C=C(C)C(=O)OCC(F)(F)C(F)(F)C(F)(F)C(F)F	inactive	
OCC(F)(F)C(F)(F)C(F)(F)C(F)(F)C(F)(F)C(F)(F)C(F)(F)C(F)(F)CO		46.7 µM (active) and 54.5 µM (active)

SMILES	outcome	AC50
NCC(F)(F)C(F)(F)C(F)(F)C(F)(F)C(F)(F)C(F)(F)F	inactive	
FC(F)(F)C(F)(F)C(F)(F)CC1CO1 (stereo not given)	inactive	
CNS(=O)(=O)C(F)(F)C(F)(F)C(F)(F)C(F)(F)C(F)(F)C(F)(F)C(F)(F)C(F)(F)F	inactive	
O=C=NCc1cccc(CN=C=O)c1	inactive	
O=C(Cl)C(F)(F)C(F)(F)C(F)(F)C(F)(F)C(F)(F)C(F)(F)C(F)(F)F	inactive	26.4 µM (active)
CCN=C1C=CC(=C(c2ccc(N(CC)CC)cc2)c2ccc(N(CC)CC)cc2)c2ccccc21		1.42 µM (active) and 1.3 µM (active)
O=C(O)C(F)(F)C(F)(F)C(F)(F)OC(F)(C(F)(F)F)C(F)(F)F	inactive	
O=C(O)CCC(F)(F)C(F)(F)C(F)(F)C(F)(F)C(F)(F)C(F)(F)C(F)(F)F	inactive	
OCC(F)(F)C(F)(F)C(F)(F)CO	inactive	
O=C(F)C1(F)C(F)(F)C(F)(F)C(F)(F)C(F)(F)C1(F)F	inactive	
NCC(F)(F)C(F)(F)C(F)(F)C(F)(F)C(F)(F)C(F)(F)C(F)(F)C(F)(F)F	inactive	
NC(=O)C(F)(F)C(F)(F)C(F)(F)F	inactive	
O=C(O)C(F)(F)C(F)(F)C(F)(F)OC(F)(F)F	inactive	
CC(C)(C)c1cc(CCC(=O)NCCCCCCNC(=O)CCc2cc(C(C)(C)C)c(O)c(C(C)(C)C)c2)cc(C(C)(C)C)c1O	inactive	
Cc1cc(C)c(O)c(C(C)(C)C)c1		30.1 µM (active)
FC(F)(F)C(F)(F)C(F)(F)C(F)(F)C(F)(F)C(F)(F)CC[Si](Cl)(Cl)Cl	inactive	
CCOC(C=C(C)CCC=C(C)C)OCC		20 µM (active)
C=CC(=O)OCC(F)(F)C(F)(F)C(F)(F)COC(=O)C=C		2.37 µM (active) and 737 nM (active)
FC(F)(F)C(F)(F)C(F)(F)C(F)(F)C(F)(F)C(F)(F)C(F)(F)CCI	inactive	
